Results reported in the supplement of paper PMC10498489.
The campaign covered roughly 2,300 compounds. About 330 (14%) showed activity. Only a sample is shown. Values without a mark were called inactive.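 How the source made its calls: active = median modified Z-score above 1.96; inactive = 1.96 or below.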

tested on: HepG2 Srxn1-GFP reporter cells (+30 nM CDDO-Me); assay: Srxn1-GFP intensity median modified Z-score relative to plate median; higher = stronger NRF2 / oxidative stress reporter activation, active = hit call of the paper; conditions: 10 µM; exposure time: 24h
Outline: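 Compound at 10 μM was applied with an NRF2 activator at 30 nM to HepG2 Srxn1-GFP BAC reporter cells for 24 h, in DMSO at no more than 0.1%, using three replicate 96-well plates seeded at 20,000 cells per well. Fixed, Hoechst-stained cells were imaged confocally and cytoplasmic GFP was scored for each cell, with images under 100 cells left out. The figure reported is the replicate median of the per-plate modified Z-score of GFP intensity. Scaling relied on 1.4826 × median absolute deviation.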

Structure (SMILES) | Srxn1-GFP intensity median modified Z-score
Cc1ccc(C(=O)c2ccc(CC(=O)O)n2C)cc1 [euspeclibcmpd2405] | 0.508
COc1c(C/C=C(\C)CCC(=O)OCCN2CCOCC2)c(O)c2c(O)occ2c1C [euspeclibcmpd688] | 5.22 (active)
O=C(NCCN1CCOCC1)NC(=O)c1ccc(Cl)cc1 | 1.77
N=c1ccn2c(n1)O[C@@H]1[C@@H](O)[C@H](CO)O[C@@H]12 [euspeclibcmpd1164] | 0.441
Oc1ccc(C=Cc2cc(O)cc(O)c2)cc1 [euspeclibcmpd1411] | 12.1 (active)
Cc1c[nH]c2ccccc12 [euspeclibcmpd1495] | 0.0463
CC(CCC(=O)O)C1CC[C@H]2C3[C@H](O)C[C@@H]4C[C@H](O)CCC4(C)[C@H]3C[C@H](O)C12C (some centres not stated) [euspeclibcmpd1325] | -0.323
O=C(O)c1cc2cc(Cl)ccc2[nH]1 [euspeclibcmpd2020] | 1.97 (active)
CC(C)=CCc1c2c(c3occ(-c4ccc(O)cc4)c(=O)c3c1O)C=CC(C)(C)O2 [euspeclibcmpd1709] | 1.14
CN1C/C(=C/c2cccs2)C(=O)/C(=C/c2cccs2)C1 | 1.25
NC(=O)c1cc[n+](C=C2CSC3C(NC(=O)C(c4ccccc4)S(=O)(=O)O)C(=O)N3C2C(=O)O)cc1 (configuration not stated) [euspeclibcmpd2133] | -0.143
COC=C1CS[C@@H]2C(=NC(=O)C(NOC)c3csc(=N)[nH]3)C(=O)N2C1C(=O)OC(C)OC(=O)OC(C)C (some centres not stated) [euspeclibcmpd832] | -0.299
Cc1onc(-c2ccccc2Cl)c1C(=O)NC1C(=O)N2C1SC(C)(C)C2C(=O)O (configuration not stated) [euspeclibcmpd2381] | -0.0695
Cc1cc(-c2ccccc2)n[nH]c1=NCCN1CCOCC1 [euspeclibcmpd383] | 1.08
O=c1c(-c2ccc(O)cc2)coc2c(C3O[C@H](CO)[C@@H](O)[C@H](O)[C@H]3O)c(O)ccc12 (some centres not stated) [euspeclibcmpd1715] | -0.564
Cc1cc(=NS(=O)(=O)c2ccc(N)cc2)[nH]o1 [euspeclibcmpd278] | -0.427

Structure (SMILES) | Srxn1-GFP intensity median modified Z-score
C=CCn1c(C(C)Oc2ccc(OCC)cc2)nnc1N1CCC(C(=O)OC)CC1 (configuration not stated) | 1.58
COc1c(O)cc(O)cc1O [euspeclibcmpd1393] | -0.431
N=C(N)N [euspeclibcmpd2417] | -0.496
CN1CCC[C@@H]1Cc1c[nH]c2ccc(CCS(=O)(=O)c3ccccc3)cc12 [euspeclibcmpd938] | -0.193
N=c1[nH]c(=O)c2c([nH]1)=NCC(CNc1ccc(C(=O)N[C@H](CCC(=O)O)C(=O)O)cc1)N=2 (some centres not stated) [euspeclibcmpd1474] | 0.016
C[C@@H]1CC[C@@]2(OC1)OC1CC3C4CC=C5C[C@@H](O)CC[C@]5(C)C4CC[C@]3(C)C1[C@@H]2C (some centres not stated) [euspeclibcmpd1355] | -0.393
CCc1oc2ccccc2c1C(=O)c1cc(Br)c(O)c(Br)c1 [euspeclibcmpd888] | 2.7 (active)
N#CCC(=O)NN [euspeclibcmpd1098] | 3.08 (active)
CC(c1ncncc1F)[C@](O)(Cn1cncn1)c1ccc(F)cc1F (some centres not stated) [euspeclibcmpd477] | -0.000648
OCc1cc(O)c2c(O)c3c(O)cccc3c([C@@H]3O[C@H](CO)[C@@H](O)[C@H](O)[C@H]3O)c2c1 [euspeclibcmpd1140] | -0.523
CC1=C(CCC(=O)O)c2cc3nc(cc4[nH]c(cc5[nH]c(cc1n2)c(C)c5C(C)O)c(C)c4C(C)O)C(C)=C3CCC(=O)O (configuration not stated) [euspeclibcmpd1687] | 8.82 (active)
CN1C(=O)CC[C@H]1c1cccnc1 [euspeclibcmpd75] | -0.303
CC1(O)CCOC(=O)C1 (configuration not stated) [euspeclibcmpd1666] | -0.384
COCCCOc1cc(C[C@@H](C[C@H](N)[C@@H](O)CC(C(=O)NCC(C)(C)C(N)=O)C(C)C)C(C)C)ccc1OC (stereo partly drawn) [euspeclibcmpd873] | 0.194
CC(=O)Oc1ccccc1C(=O)Oc1ccccc1C(=O)O [euspeclibcmpd1749] | -0.327
CS(C)(=O)=O [euspeclibcmpd1496] | 20.2 (active)
